{
  "source": "paper PMC7862700",
  "about": "“An all-to-all approach to the identification of sequence-specific readers for epigenetic DNA modifications on cytosine”",
  "test_in_all_cases": "DAPPL (digital affinity profiling via proximity ligation, sequencing); 10 mM Tris-HCl pH 7.5, 50 mM NaCl, 1 mM DTT, 4% glycerol, room temperature, 30 min; GST-TFs on glutathione beads, 16-mer random dsDNA library, 0.1% formaldehyde crosslink after washing; high values mean tight binding",
  "key": {"[1]": {"target": "T1, FEV (Homo sapiens, UniProt Q99581 1-238)", "T1 sequence": "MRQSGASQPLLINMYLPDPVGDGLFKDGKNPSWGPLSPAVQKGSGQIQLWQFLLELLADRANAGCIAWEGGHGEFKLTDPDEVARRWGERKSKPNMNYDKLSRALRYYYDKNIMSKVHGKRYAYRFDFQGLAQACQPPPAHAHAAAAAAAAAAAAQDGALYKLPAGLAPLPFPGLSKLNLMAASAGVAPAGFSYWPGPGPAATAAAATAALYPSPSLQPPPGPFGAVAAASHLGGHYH", "settings": "protein: recombinant; tags: N-terminal GST; dsDNA, one strand shown", "in_short": "(§1)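 The binding signal reported is, for every hexamer, its read frequency for a factor over its read frequency for the tag-only sample. Reads came from pools of yeast-expressed, GST-fused human transcription factors on glutathione beads, barcoded with DNA and mixed with that sample, which were incubated with 200 nmole of a random double-stranded 16-mer DNA library in Tris/NaCl/DTT/glycerol buffer at room temperature for 30 min. After washing, the pools were crosslinked with 0.1% formaldehyde, proximity-ligated with BsaI/T4 ligase for 1 h at 37 °C, PCR-amplified and sequenced on an Illumina NextSeq500.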"}, "[2]": {"target": "ETV5 (Homo sapiens, UniProt P41161 1-510)", "sequence (P41161 whole entry)": "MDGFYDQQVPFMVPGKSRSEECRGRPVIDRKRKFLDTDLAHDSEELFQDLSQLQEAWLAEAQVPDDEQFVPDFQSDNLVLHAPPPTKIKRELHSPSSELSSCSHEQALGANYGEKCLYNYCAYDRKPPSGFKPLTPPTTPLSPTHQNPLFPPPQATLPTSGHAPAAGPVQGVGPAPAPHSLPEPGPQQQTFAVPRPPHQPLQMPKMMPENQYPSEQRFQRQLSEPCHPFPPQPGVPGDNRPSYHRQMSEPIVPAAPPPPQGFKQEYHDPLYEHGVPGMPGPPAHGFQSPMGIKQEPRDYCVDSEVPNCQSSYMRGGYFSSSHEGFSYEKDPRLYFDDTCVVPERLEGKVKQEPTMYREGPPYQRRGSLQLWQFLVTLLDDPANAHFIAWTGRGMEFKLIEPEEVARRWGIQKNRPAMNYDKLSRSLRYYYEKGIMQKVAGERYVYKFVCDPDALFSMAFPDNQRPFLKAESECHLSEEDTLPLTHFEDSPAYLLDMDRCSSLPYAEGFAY", "settings": "protein: recombinant; tags: N-terminal GST; dsDNA, one strand shown", "in_short": "as §1"}, "[3]": {"target": "HSF1 (Homo sapiens, UniProt Q00613 1-529)", "sequence (Q00613 whole entry)": "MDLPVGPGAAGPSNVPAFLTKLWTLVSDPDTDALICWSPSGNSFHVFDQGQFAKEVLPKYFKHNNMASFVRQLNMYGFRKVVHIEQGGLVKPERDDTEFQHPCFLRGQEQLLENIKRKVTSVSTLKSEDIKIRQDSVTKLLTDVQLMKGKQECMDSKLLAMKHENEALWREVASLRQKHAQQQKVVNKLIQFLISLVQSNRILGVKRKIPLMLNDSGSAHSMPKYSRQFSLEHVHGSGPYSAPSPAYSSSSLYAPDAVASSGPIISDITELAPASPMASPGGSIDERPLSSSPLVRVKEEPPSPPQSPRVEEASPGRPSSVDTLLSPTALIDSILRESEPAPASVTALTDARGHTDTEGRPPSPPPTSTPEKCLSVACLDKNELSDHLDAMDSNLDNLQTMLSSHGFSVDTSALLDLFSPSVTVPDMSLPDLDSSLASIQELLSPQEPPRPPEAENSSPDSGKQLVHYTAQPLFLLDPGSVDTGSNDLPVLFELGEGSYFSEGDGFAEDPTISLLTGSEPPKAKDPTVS", "settings": "protein: recombinant; tags: N-terminal GST; chain copies: 3; dsDNA, one strand shown", "in_short": "as §1"}, "[4]": {"target": "T2, SPIC (Homo sapiens, UniProt Q8N5J4 1-248)", "T2 sequence": "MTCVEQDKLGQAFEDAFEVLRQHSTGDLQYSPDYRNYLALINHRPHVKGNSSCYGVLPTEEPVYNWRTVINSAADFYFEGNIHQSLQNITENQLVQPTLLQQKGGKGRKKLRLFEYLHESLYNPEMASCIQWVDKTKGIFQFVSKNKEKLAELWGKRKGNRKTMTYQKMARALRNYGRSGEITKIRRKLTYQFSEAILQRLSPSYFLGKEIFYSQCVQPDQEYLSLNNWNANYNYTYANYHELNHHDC", "settings": "protein: recombinant; tags: N-terminal GST; dsDNA, one strand shown", "in_short": "as §1"}, "[5]": {"target": "ELF4 (Homo sapiens, UniProt Q99607 1-663)", "sequence (Q99607 whole entry)": "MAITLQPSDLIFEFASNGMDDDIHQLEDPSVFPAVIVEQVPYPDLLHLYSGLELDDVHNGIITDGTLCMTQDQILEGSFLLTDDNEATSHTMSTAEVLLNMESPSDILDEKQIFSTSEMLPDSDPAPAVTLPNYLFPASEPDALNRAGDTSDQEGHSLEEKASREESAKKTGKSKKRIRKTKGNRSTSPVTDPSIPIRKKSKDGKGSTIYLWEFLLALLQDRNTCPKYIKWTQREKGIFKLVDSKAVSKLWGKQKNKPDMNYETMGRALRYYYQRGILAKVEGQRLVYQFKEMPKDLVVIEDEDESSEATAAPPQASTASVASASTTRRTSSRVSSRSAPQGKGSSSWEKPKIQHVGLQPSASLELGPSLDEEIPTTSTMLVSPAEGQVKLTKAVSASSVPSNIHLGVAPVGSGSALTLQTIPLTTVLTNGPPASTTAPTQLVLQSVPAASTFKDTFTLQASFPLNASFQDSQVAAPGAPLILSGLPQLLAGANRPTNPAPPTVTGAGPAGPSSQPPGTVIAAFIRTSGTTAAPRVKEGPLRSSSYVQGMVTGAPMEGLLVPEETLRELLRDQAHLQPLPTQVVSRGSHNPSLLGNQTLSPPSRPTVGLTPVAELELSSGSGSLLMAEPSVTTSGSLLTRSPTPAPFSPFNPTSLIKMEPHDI", "settings": "protein: recombinant; tags: N-terminal GST; dsDNA, one strand shown", "in_short": "as §1"}, "[6]": {"target": "T3, ELK4 (Homo sapiens, UniProt P28324-2 1-405)", "T3 sequence": "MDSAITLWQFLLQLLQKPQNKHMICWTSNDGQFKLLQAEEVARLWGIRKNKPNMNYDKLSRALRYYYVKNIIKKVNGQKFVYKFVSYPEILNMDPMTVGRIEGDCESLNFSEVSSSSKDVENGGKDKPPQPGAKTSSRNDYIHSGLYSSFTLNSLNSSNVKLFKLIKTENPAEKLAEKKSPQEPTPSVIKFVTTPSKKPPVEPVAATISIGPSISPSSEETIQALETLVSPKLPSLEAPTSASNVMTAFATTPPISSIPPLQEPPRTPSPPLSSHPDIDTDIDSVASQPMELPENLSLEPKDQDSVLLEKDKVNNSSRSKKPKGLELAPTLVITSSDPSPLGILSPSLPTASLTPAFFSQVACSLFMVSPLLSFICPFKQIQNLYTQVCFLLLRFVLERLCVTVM", "settings": "protein: recombinant; tags: N-terminal GST; dsDNA, one strand shown", "in_short": "as §1"}, "[7]": {"target": "T4, ETV2 (Homo sapiens, UniProt O00321 1-342)", "T4 sequence": "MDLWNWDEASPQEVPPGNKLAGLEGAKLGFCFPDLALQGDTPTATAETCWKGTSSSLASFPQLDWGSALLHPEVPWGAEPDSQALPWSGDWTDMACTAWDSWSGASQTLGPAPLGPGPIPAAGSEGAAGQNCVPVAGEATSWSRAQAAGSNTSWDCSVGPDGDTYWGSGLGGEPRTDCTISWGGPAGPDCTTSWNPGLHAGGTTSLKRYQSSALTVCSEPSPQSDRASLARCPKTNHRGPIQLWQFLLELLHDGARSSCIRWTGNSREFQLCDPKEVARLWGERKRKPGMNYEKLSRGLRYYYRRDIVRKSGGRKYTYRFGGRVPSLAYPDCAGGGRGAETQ", "settings": "protein: recombinant; tags: N-terminal GST; dsDNA, one strand shown", "in_short": "as §1"}, "[8]": {"target": "T5, ELF3 (Homo sapiens, UniProt P78545 1-371)", "T5 sequence": "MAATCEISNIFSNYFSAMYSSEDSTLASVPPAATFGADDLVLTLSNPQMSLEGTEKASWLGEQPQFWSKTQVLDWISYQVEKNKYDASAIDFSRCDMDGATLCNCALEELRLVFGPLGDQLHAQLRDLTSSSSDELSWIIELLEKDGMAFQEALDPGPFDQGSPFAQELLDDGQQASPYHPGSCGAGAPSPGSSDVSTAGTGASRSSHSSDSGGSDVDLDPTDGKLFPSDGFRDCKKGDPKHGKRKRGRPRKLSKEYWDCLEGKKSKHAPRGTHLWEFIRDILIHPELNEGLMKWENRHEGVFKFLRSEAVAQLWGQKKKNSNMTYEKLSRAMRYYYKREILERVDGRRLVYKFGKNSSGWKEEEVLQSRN", "settings": "protein: recombinant; tags: N-terminal GST; dsDNA, one strand shown", "in_short": "as §1"}, "[9]": {"target": "CRX (Homo sapiens, UniProt O43186 1-299)", "sequence (O43186 whole entry)": "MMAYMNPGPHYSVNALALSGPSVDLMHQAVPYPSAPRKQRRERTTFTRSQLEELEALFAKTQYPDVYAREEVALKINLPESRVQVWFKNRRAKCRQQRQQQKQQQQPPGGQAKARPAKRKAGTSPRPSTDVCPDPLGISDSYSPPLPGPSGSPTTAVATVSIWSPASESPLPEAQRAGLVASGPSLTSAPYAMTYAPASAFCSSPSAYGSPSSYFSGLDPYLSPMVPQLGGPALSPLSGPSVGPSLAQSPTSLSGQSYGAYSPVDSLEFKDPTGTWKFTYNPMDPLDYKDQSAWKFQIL", "settings": "protein: recombinant; tags: N-terminal GST; dsDNA, one strand shown", "in_short": "as §1"}},
  "data": [
    {"sequence": "ACTATA", "values": [
      {"measurement": "binding signal", "setting": "[1]", "result": "1.29 fold enrichment (6-mer frequency, TF over GST control)"},
      {"measurement": "binding signal", "setting": "[2]", "result": "1.33 fold enrichment (6-mer frequency, TF over GST control)"},
      {"measurement": "binding signal", "setting": "[3]", "result": "1.26 fold enrichment (6-mer frequency, TF over GST control)"},
      {"measurement": "binding signal", "setting": "[4]", "result": "1.26 fold enrichment (6-mer frequency, TF over GST control)"},
      {"measurement": "binding signal", "setting": "[5]", "result": "1.3 fold enrichment (6-mer frequency, TF over GST control)"},
      {"measurement": "binding signal", "setting": "[6]", "result": "1.42 fold enrichment (6-mer frequency, TF over GST control)"},
      {"measurement": "binding signal", "setting": "[7]", "result": "1.3 fold enrichment (6-mer frequency, TF over GST control)"},
      {"measurement": "binding signal", "setting": "[8]", "result": "1.38 fold enrichment (6-mer frequency, TF over GST control)"},
      {"measurement": "binding signal", "setting": "[9]", "result": "1.4 fold enrichment (6-mer frequency, TF over GST control)"}
    ]}
  ]
}
